About 79,000 compounds went through this panel and 15% of them were active in at least one assay; those are over-represented in the sample as a whole. A number with no mark means an inactive call. The source made the active and inactive calls. No stated cut-off is given here; in the data, active means growth inhibition above about 70%; inactive means the rest.

A short description of this test: NCI Yeast Anticancer Drug Screen. Data for the rad18 strain (AID 177). Particulars: S. cerevisiae rad18 mutant growth inhibition, hits give high values. As to the method:
Growth inhibition of yeast strains with defined genetic alterations is measured as a screen for potential anti-cancer activity. Selected strains with alterations in DNA damage repair or cell cycle control were exposed to compounds and growth inhibition was measured relative to vehicle treated controls. The strain used in this assay is rad18

Regarding `c1c(N2CCOCC2)ssc1=[N+]1CCOCC1`, the growth inhibition reads like this: (at 1.2 µM) -1%; (at 3.7 µM) -2%; (at 11.0 µM) -1%; (at 33.0 µM) -1%; (at 100.0 µM) -2%.
For `CC(C)(C)c1cc([N+](=O)[O-])cc([N+](=O)[O-])c1O`, the growth inhibition by setting is: (at 1.2 µM) -30%; (at 3.7 µM) -13%; (at 11.0 µM) -18%; (at 33.0 µM) 17%; (at 100.0 µM) 30%.
The matching figures for `[O-][n+]1c2cccc(O)c2[n+]([O-])c2cccc(O)c21`: 31%, 75% (active), 92% (active), 94% (active) and 94% (active).
For `CCc1cccc(C(C)C)c1NC1=C([n+]2ccc(C)cc2)C(=O)c2ccccc2C1=O` the same measures were 0%, -3%, 0%, 1% and 17%.
For `O=C(/C=C(\c1ccccc1)N1CC1)c1ccccc1` the same measures were -1%, 4%, 13%, 16% and 96% (active).
Regarding `Nc1nc(N)c2c(Cl)c(CNc3ccc(C(=O)NC(CC(=O)O)C(=O)O)cc3)ccc2n1` (stereo not given), the growth inhibition is 48% (at 1.2 µM); 54% (at 3.7 µM); 57% (at 11.0 µM); 78% (active) (at 33.0 µM); 84% (active) (at 100.0 µM).
The matching figures for `CN(N=O)C(=O)NNC(=O)N(C)N=O`: 71% (active), 95% (active), 96% (active), 96% (active) and 96% (active).
For the molecule `NNc1ccccc1Cl`, the growth inhibition is 46% (at 1.2 µM); 86% (active) (at 3.7 µM); 84% (active) (at 11.0 µM); 95% (active) (at 33.0 µM); 97% (active) (at 100.0 µM).

These data come from PubChem BioAssay (NCI).
